Reference: PMC9838217, “Structure of SALL4 zinc finger domain reveals link between AT-rich DNA binding and Okihiro syndrome”
Positions count from the first letter of the chain named.

Target: T1, SALL4 ZFC4 R900W (HT-SELEX) (Mus musculus, UniProt Q8BX22 870-940, R900W)
T1 sequence: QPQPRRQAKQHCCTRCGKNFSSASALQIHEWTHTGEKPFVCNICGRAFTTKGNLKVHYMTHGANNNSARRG
Test: HT-SELEX; high values mean tight binding
Conditions: protein: recombinant; vector His6-GST; dsDNA, one strand shown
Outline: (§1)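 Each canonical k-mer's binding signal is its read fraction expressed as fold change over the initial random library. Reads came from MiSeq sequencing, scanned for 6-mers, after up to 6 triplicate cycles in which purified recombinant mouse SALL4 zinc finger cluster 4 (residues 870–940, 1 µg) bound library DNA (1.5 µg first cycle, 200 ng later) in 100 µl of 10 mM Tris–HCl pH 7.5, 50 mM NaCl, poly(dI-dC), DTT for 10 min at room temperature. Complexes were then Ni2+ bead-captured, washed, PCR-amplified and reselected.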

| Sequence | binding signal [fold-change vs cycle 0] |
| --- | --- |
| AATGAG | 1.5 ± 0.047 |
| GATTAC | 1.54 ± 0.0979 |
| CATGGG | 0.543 ± 0.0349 |
| AGTGTA | 1.43 ± 0.0767 |
| TCTGAA | 1.43 ± 0.078 |
| AGACCG | 0.393 ± 0.0317 |
| ATTCAC | 1.45 ± 0.0876 |
| CCAAGG | 0.535 ± 0.0059 |
| ACACAC | 0.815 ± 0.0148 |
| AACAGC | 0.644 ± 0.0188 |
| ACCACA | 0.793 ± 0.0317 |
| CATTTC | 1.26 ± 0.0656 |
| GTCTAA | 1.28 ± 0.0593 |
| CTAATC | 1.55 ± 0.0541 |
| TACTGA | 1.53 ± 0.139 |
| ATTTTG | 1.5 ± 0.0395 |
| ATAGCC | 0.6236 ± 0.00564 |
| GGTAGA | 0.849 ± 0.0219 |
| ACCTTG | 0.986 ± 0.024 |
| AGTGGG | 0.528 ± 0.0236 |

| Sequence | binding signal [fold-change vs cycle 0] |
| --- | --- |
| ATCAAA | 1.83 ± 0.114 |
| AGAACT | 1.545 ± 0.00829 |
| ATTAAG | 2.09 ± 0.139 |
| ACCCCA | 0.525 ± 0.0104 |
| AACCCA | 0.894 ± 0.0477 |
| AATATC | 1.88 ± 0.0733 |
| ACTAGC | 0.764 ± 0.0235 |
| CGTTGA | 0.763 ± 0.00493 |
| ACGTAA | 1.3 ± 0.0477 |
| AAGCTT | 1.27 ± 0.0133 |
| AATTCA | 1.93 ± 0.125 |
| CGAACA | 0.694 ± 0.0214 |
| ATACTC | 1.5 ± 0.0712 |
| TGATAA | 2.08 ± 0.2 |
| TAGCAA | 1.17 ± 0.0822 |
| TGGCAA | 0.535 ± 0.0186 |
| ATCGGG | 0.457 ± 0.0142 |
| AATTAA | 2.6 ± 0.189 |
| CCTTGA | 1.041 ± 0.00922 |
| AGTTGC | 0.664 ± 0.014 |

Target: T2, SALL4 ZFC4 G921D (HT-SELEX) (Mus musculus, UniProt Q8BX22 870-940, G921D)
T2 sequence: T1 sequence with W31R, G52D
Test: HT-SELEX; high values mean tight binding
Conditions: protein: recombinant; vector His6-GST; dsDNA, one strand shown
Outline: as §1

| Sequence | binding signal [fold-change vs cycle 0] |
| --- | --- |
| AATGAG | 1.41 ± 0.0472 |
| GATTAC | 1.45 ± 0.0912 |
| CATGGG | 0.645 ± 0.0616 |
| AGTGTA | 1.36 ± 0.1 |
| TCTGAA | 1.37 ± 0.111 |
| AGACCG | 0.525 ± 0.0509 |
| ATTCAC | 1.38 ± 0.121 |
| CCAAGG | 0.642 ± 0.0371 |
| ACACAC | 0.903 ± 0.0448 |
| AACAGC | 0.761 ± 0.0273 |
| ACCACA | 0.841 ± 0.0188 |
| CATTTC | 1.23 ± 0.0622 |
| GTCTAA | 1.27 ± 0.0407 |
| CTAATC | 1.43 ± 0.0842 |
| TACTGA | 1.42 ± 0.164 |
| ATTTTG | 1.44 ± 0.0553 |
| ATAGCC | 0.747 ± 0.062 |
| GGTAGA | 0.892 ± 0.0246 |
| ACCTTG | 1 ± 0.0262 |
| AGTGGG | 0.608 ± 0.0502 |

| Sequence | binding signal [fold-change vs cycle 0] |
| --- | --- |
| ATCAAA | 1.69 ± 0.154 |
| AGAACT | 1.43 ± 0.129 |
| ATTAAG | 1.82 ± 0.22 |
| ACCCCA | 0.602 ± 0.0476 |
| AACCCA | 0.963 ± 0.0141 |
| AATATC | 1.75 ± 0.14 |
| ACTAGC | 0.825 ± 0.0195 |
| CGTTGA | 0.839 ± 0.0136 |
| ACGTAA | 1.21 ± 0.0842 |
| AAGCTT | 1.24 ± 0.0566 |
| AATTCA | 1.77 ± 0.161 |
| CGAACA | 0.787 ± 0.0244 |
| ATACTC | 1.44 ± 0.097 |
| TGATAA | 1.87 ± 0.208 |
| TAGCAA | 1.21 ± 0.0899 |
| TGGCAA | 0.673 ± 0.0414 |
| ATCGGG | 0.568 ± 0.0671 |
| AATTAA | 2.2 ± 0.282 |
| CCTTGA | 1.05 ± 0.0247 |
| AGTTGC | 0.77 ± 0.0363 |
